Source: PubChem
An excerpt weighted towards active compounds, which were near 21% of everything screened.
CYP2C9 inhib: human CYP2C9 inhibition | AID 777 | actives 20% (n = 96,000) | CYP2C9 Supersomes, luciferin-H conversion, luminescence | inhibition, % at 5 µM;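 active = blocking of liver enzyme CYP2C9 beyond about 50% at 5 µM, limit read from the data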
CYP2C9 act: activators of human CYP2C9; actives 1.4% (n = 96,000); recombinant CYP2C9, luciferin-H conversion, luminescence; hits give high values; factor 1 = untreated enzyme, 0 = blocked; activation factor at 5 µM; AID 1024;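 active = activation factor of 2 or more for CYP2C9 at a 5 µM dose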;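 also: 0 = sulfaphenazole-blocked wells and 1 = vehicle-only wells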
MRP1 act: activates MRP-1. H69AR cells + doxorubicin, viability rescue, CellTiter-Glo. viability increase, % at 10 µM. actives 0.61% (n = 140,000). AID 799;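 active = viability gain under doxorubicin at or above a set limit, the compound median plus 3 SD, cut at about 4.7% in these data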;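 also: MRP-1 overexpressing cells given doxorubicin 25 µM after compound pretreatment; 18-22 h compound pretreatment then 72 h with doxorubicin before readout; 0% = doxorubicin-only wells and 100% = vehicle-treated cells without doxorubicin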
MRP reversal: compounds reversing MRP-mediated drug resistance | H69AR cells + 2 uM doxorubicin, CellTiter-Glo, 72 h | differential viability (reversal), % at 10 µM | actives 0.04% (n = 85,000);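 active = viability drop by adding the cancer drug above about 55%, with treated viability meeting a 40% cutoff, limit read from the data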;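 also: viability without doxorubicin minus viability with 2 µM doxorubicin for each compound; larger differential means the compound sensitizes cells more to doxorubicin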
CYP2C19 inhib: inhibitors of human CYP2C19; inhibition, % at 5 µM; CYP2C19 Supersomes, luciferin-H EGE luminescence, 30 min; actives 21% (n = 96,000); P33261;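 active = CYP2C19 inhibition above a set limit at 5 µM in the primary screen, cut at about 50% in these data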;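 also: plate controls were negative control wells for no effect and 2.5 mM tranylcypromine positive control for full effect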
Target sequence (P33261 whole entry, looked up): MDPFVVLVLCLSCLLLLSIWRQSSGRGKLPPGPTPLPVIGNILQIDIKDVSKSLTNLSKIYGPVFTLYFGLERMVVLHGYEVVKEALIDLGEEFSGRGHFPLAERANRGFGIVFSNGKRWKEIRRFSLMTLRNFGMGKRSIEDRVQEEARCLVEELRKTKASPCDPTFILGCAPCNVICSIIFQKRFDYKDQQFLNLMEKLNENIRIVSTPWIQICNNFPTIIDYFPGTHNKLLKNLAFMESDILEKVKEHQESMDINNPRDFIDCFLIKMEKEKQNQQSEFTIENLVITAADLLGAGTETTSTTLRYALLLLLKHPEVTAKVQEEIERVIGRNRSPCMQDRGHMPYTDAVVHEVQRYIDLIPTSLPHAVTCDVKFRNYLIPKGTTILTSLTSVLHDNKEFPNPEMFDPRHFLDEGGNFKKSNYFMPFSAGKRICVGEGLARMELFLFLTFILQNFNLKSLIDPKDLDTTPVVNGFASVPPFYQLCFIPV
CYP2C19 act: cytochrome P450 2C19 (human) activation. P33261. recombinant CYP2C19, luciferin-H EGE luminescence; hits give high values; 0 = fully inhibited enzyme, 1 = untreated enzyme. activation factor at 5 µM. 96,000 tested, under 10 active;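 active = activation factor of at least 2 at 5 µM in the primary screen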;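 also: 0 = wells with 2.5 mM tranylcypromine and 1 = vehicle-only wells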
An asterisk follows results filed as active; · = no result given.

SMILES | CYP2C9 inhib | CYP2C9 act | MRP1 act | MRP reversal | CYP2C19 inhib | CYP2C19 act
c1coc(CN(Cc2ccco2)c2ncnc3c2oc2ccccc23)c1 | · | · | -4.1 | -41.6 | · | ·
CCCOC(=O)C1=C(C)NC2=C(C(=O)CC(C)(C)C2)C1c1ccc(N(C)C)cc1 (centres undefined) | 79.7* | 0.2 | -0.1 | 6.6 | 85.4* | 0.1
O=C(COc1ccc(S(=O)(=O)NC2CCCC2)cc1)N1CCCCCC1 | 36.3 | 0.6 | -0.4 | 16.3 | 7.5 | 0.9
COC(=O)C1=C(C)NC(C)=C(C(=O)OC)C1c1ccc(N(C)C)cc1 | 70.4* | 0.3 | -3.8 | 8.0 | 83.8* | 0.2
Cn1ccnc1SCC(=O)Nc1cccc(C(F)(F)F)c1 | -51.9 | 1.5 | -1.5 | · | 87.1* | 0.1
Cc1cc2ccccc2nc1SCC(=O)N1CCCC1 | -21.6 | 1.2 | -0.3 | 14.2 | 33.1 | 0.7
CC1(C)CC(=O)C2=C(C1)N(Cc1ccco1)C(=O)C2(NC(=O)C1CCCCC1)C(F)(F)F (centres undefined) | 50.9* | 0.5 | -0.9 | -7.3 | 38.5 | 0.6
CC1(c2ccccn2)Nc2ccccc2-c2nc3ccccc3n21 (centres undefined) | 52.0* | 0.5 | -0.6 | -20.8 | 68.9* | 0.3
Cc1ccc(-n2nnnc2SCC(=O)Nc2nc(-c3ccc(F)cc3)cs2)cc1C | 51.5* | 0.5 | -4.8 | · | 29.6 | 0.7
CC(C)C(=O)NS(=O)(=O)c1ccc(N)cc1 | -11.8 | 1.1 | -0.2 | 12.6 | -18.0 | 1.2
CCCCOc1ccc(Cl)cc1CSc1nnc(C)n1N | 20.5 | 0.8 | -2.3 | -7.4 | 19.0 | 0.8
CCc1ccc(NC(=O)CSc2nnc(-c3ccccn3)n2C)cc1 | 72.1* | 0.3 | -3.0 | 22.2 | 67.2* | 0.3
c1ccc2c(N3CCOCC3)nc(-c3ccncc3)nc2c1 | · | · | -3.4 | -32.7 | · | ·
O=C(Nc1nc(-c2ccccc2)cs1)C1CCCN(S(=O)(=O)c2ccccc2)C1 (centres undefined) | 69.2* | 0.3 | -3.5 | -20.3 | 44.8 | 0.6
O=C(Nc1ccc(Cl)cc1)[C@@H]1[C@@H]2C(=O)N(c3ccc(Cl)cc3)C(=O)[C@@H]2[C@H]2C=CC=NN21 | 59.0* | 0.4 | -1.7 | 5.4 | -10.2 | 1.1
CC(=O)OC1c2ccccc2C(=O)N1Cc1ccccc1Cl (centres undefined) | -17.9 | 1.2 | -2.1 | -10.2 | 98.9* | 0
CC(=O)Nc1ccc(S(=O)(=O)N2CCN(Cc3cccnc3)CC2)cc1 | -1.5 | 1 | -3.5 | 20.7 | 29.4 | 0.7
COc1ccc(CC2(C)OC(c3ccc(Cl)cc3)=NN2C(C)=O)cc1 (centres undefined) | · | · | -1.6 | · | · | ·
O=C(Nc1ccc2ccccc2c1)c1cccnc1 | 7.7 | 0.9 | -2.0 | 8.3 | 17.0 | 0.8
CCOC(=O)c1ccc(CSc2nnc(N)s2)cc1 | 65.0* | 0.3 | 0.5 | 7.3 | 70.0* | 0.3
C=CCc1c(OC)ccc2ccc(=O)oc12 | -124.2 | 2.2* | -0.2 | · | 56.9* | 0.4
CCOC(=O)C(C(=O)OCC)C(CC(=O)C1CC1)c1ccccc1 (centres undefined) | 1.2 | 1 | -2.9 | 6.5 | 18.7 | 0.8
COc1cccc(CN2C(=O)C3CCCN3c3ccc(S(=O)(=O)N4CCOCC4)cc32)c1 (centres undefined) | 62.2* | 0.4 | -0.9 | · | 27.0 | 0.7
CC(=O)N1N=C(c2ccco2)CC1c1ccc(Br)cc1 (centres undefined) | · | · | -2.5 | · | · | ·
O=C(OCc1cccs1)c1ccccc1NS(=O)(=O)c1ccc2c(c1)OCCO2 | 24.3 | 0.8 | 0.2 | 9.9 | 59.5* | 0.4
SMILES | CYP2C9 inhib | CYP2C9 act | MRP1 act | MRP reversal | CYP2C19 inhib | CYP2C19 act
COc1ccc(-c2nnn(CC(=O)N(Cc3ccccc3Cl)C(C(=O)NCC3CCCO3)c3ccco3)n2)cc1 (centres undefined) | 43.2 | 0.6 | -0.5 | · | 7.0 | 0.9
O=C1CCC(/C=C/c2ccccc2)=NN1Cc1ccc(Cl)c(Cl)c1 | 73.4* | 0.3 | 0.1 | 1.1 | 43.7 | 0.6
COC(=O)c1nnc(-c2ccccc2)c(-c2ccccc2)n1 | -22.5 | 1.2 | -0.8 | -1.7 | 19.6 | 0.8
O=C(COC(=O)c1ccc(=O)n(Cc2ccccc2)n1)Nc1ccc2c(c1)OCCO2 | 16.1 | 0.8 | -4.1 | -7.3 | 16.6 | 0.8
Cc1ccc2nsnc2c1S(=O)(=O)NCCc1c(C)[nH]c2ccc(F)cc12 | 33.4 | 0.7 | 0.1 | 10.9 | 77.8* | 0.2
CCSCCc1nnc(NC(=O)Nc2cccc(C(F)(F)F)c2)s1 | · | · | -6.0 | · | · | ·
COc1cccc(CN(CC(=O)NC2CCCC2)C(=O)Cn2nnc(-c3cccs3)n2)c1 | 96.9* | 0 | -0.4 | 12.2 | 65.7* | 0.3
CC1=C(C(=O)N2CCOCC2)C(c2ccc(Cl)cc2)NC(=S)N1 (centres undefined) | · | · | -0.6 | · | · | ·
CCN1C(=O)c2cccc3c(NS(=O)(=O)c4ccc(NC(C)=O)cc4)ccc1c23 | 85.6* | 0.1 | -1.2 | 10.7 | 99.2* | 0
Cc1ccc(C)c(NC(=O)c2nc(-c3ccccc3)n(-c3ccccc3)n2)c1 | 71.2* | 0.3 | -1.7 | · | 79.0* | 0.2
Cn1c(SCc2ccc3c(c2)OCO3)nnc1-c1ccccc1 | 49.9 | 0.5 | -2.4 | 6.1 | 97.7* | 0
O=C(NC(NC(=S)Nc1ccc(Cl)c(Cl)c1)C(Cl)(Cl)Cl)c1ccco1 (centres undefined) | 99.7* | 0 | -4.7 | · | 72.2* | 0.3
CCC(=O)Nc1cccc(-c2cnc3ccccc3n2)c1 | -14.8 | 1.1 | -0.9 | -1.3 | 50.6* | 0.5
CCOC(=O)/C=c1\s/c(=C\c2ccccc2C)c(=O)n1CC(=O)NCc1ccc2c(c1)OCO2 | · | · | -2.6 | · | · | ·
CCOC(=O)c1cc2c(=O)n3cccc(C)c3nc2n(Cc2ccco2)c1=NC(=O)c1ccccc1 | · | · | -1.3 | -8.8 | · | ·
Cc1ccc2nc(SCC(=O)c3cc(C)n(C)c3C)[nH]c2c1 | 57.2* | 0.4 | 0.2 | 17.6 | 20.0 | 0.8
COC(=O)c1[nH]c2cc(C)ccc2c1NC(=O)CN1CCc2cc(OC)c(OC)cc2C1 | 49.3 | 0.5 | -5.8 | · | 51.2* | 0.5
O=C(NCCCn1ccnc1)c1cc(S(=O)(=O)N2CCOCC2)c(Cl)cc1Cl | 96.3* | 0 | 0.2 | 5.1 | 71.5* | 0.3
O=C(/C=C/c1cccs1)Nc1ccc(N2CCOCC2)c(S(=O)(=O)Nc2ccccc2Cl)c1 | · | · | -2.0 | · | · | ·
Cc1nn(Cc2ccc(C(=O)Nc3ccc(C(=O)OC(C)C)cc3)o2)c(C)c1Cl | 63.2* | 0.4 | -1.6 | 16.8 | 46.0 | 0.5
CCOCCc1nnc(NC(=O)COC)s1 | 29.1 | 0.7 | -1.8 | 13.3 | 9.3 | 0.9
O=C(COC(=O)COc1ccccc1Cc1ccccc1)Nc1cccnc1Cl | · | · | -2.6 | · | · | ·
CCN(CC)c1ccc(/C=C2\C(=O)N(c3ccc([N+](=O)[O-])cc3)N=C2N2CCOCC2)cc1 | · | · | · | 22.0 | · | ·
COc1ccc(OCC(=O)N2CCN(C(=O)COc3ccc(Br)cc3)CC2)cc1 | 46.0 | 0.5 | -0.6 | 1.0 | 64.5* | 0.4
